A short description of test [1]: Her2 expression decrease, cell viability multiplex – SKBR3 breast tumor cells, AlphaScreen, ATP viability, primary screen (AID 461;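 active = Her2 level under about 52% in both replicate screens, with viability over 70% of control, limit read from the data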;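 for Her2 level: lower value means less Her2 protein in the cells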;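 for viability: percent of carrier control wells set as 100% viability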). As to conditions: SKBR3 Her2 protein level, 18-24 h, measured here: SKBR3 viability, ATP luminescence, at 10 µM.
Test [2] addresses Receptor tyrosine-protein kinase erbB-2 (Homo sapiens) (UniProt P04626). The description is as above. As to conditions: 18-24 h, at 10 µM, stronger effect = lower value.
Test [3] can be described thus: reduced viability of SK-BR-3 breast cancer cells – cell-based, 24 h, human, pilot screen (AID 572;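 active = viability at or below 10% of carrier control in both of two separate runs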;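 note: compound exposure lasted between 18 and 24 h rather than exactly 24 h; 100% = carrier-treated control wells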). As to conditions: SK-BR-3 viability, CellTiter-Glo luminescence, at 10 µM, stronger effect = lower value. (In general: In ATP-based viability assays light output follows the ATP content of the culture.)
Test [4] in a line: HUVEC growth inhibition – cell-based, human, primary screen (AID 575;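 active = viability at or below 30% in both replicate assays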;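 note: 100% = median of untreated cell wells with 0.1% DMSO on each plate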). As to conditions: HUVEC proliferation, CellTiter-Glo luminescence, 72 h; at 10 µM; stronger effect = lower value.
The nature of test [5]: H69AR cell proliferation blockers – human, duplicate replicates, primary screen (AID 580;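 active = viability at or under a set limit in both replicates, limit being median viability minus 3 SD, cut at about 48% in these data, passing the limit was not always enough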;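 note: 100% = mean luminescence of untreated wells and 0% = no signal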). The conditions noted are these: H69AR lung tumor cells viability, ATP luminescence, 72 h; at 10 µM; stronger effect = lower value.
Test [6] can be described thus: MRP1 drug-resistance reversers in H69AR cells – cell-based, doxorubicin co-treatment, pilot screen (AID 601;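 active = viability loss from added drug above about 55%, and viability with drug at most 40%, in both replicates, limit read from the data, passing the limit was not always enough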). The conditions noted are these: CellTiter-Glo, 72 h, at 10 µM; for differential viability (reversal): stronger effect = higher value.
A short description of test [7]: yeast transport mutant growth inhibition pilot in 384-well plates, post-Golgi transport modulator project (AID 636; in the data active = inhibition above about 31%). As to conditions: absorbance 615 nm, about 18 h, stronger effect = higher value.
Test [8] is described as follows: growth suppression of yeast trafficking mutant, preliminary HTS, modulators of trafficking downstream of Golgi apparatus project, 1536-format plate, OD 615 nm (AID 637; in the data active = inhibition above about 30%). The conditions noted are these: yeast transport mutant growth, absorbance 615 nm, 18 h; stronger effect = higher value.
Test [9] in a line: S. cerevisiae growth inhibition in permissive medium (OD615), pilot counter-assay for S. cerevisiae lifespan shortening project, permissive growth control (AID 705;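 active = growth inhibition above 25% in both replicates, a cutoff set 3 SD above the mean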). The conditions noted are these: OD615, 24 h, at 10 µM, stronger effect = higher value.
The nature of test [10]: S. cerevisiae growth inhibition in restrictive medium, OD615, pilot screen, restrictive growth control, yeast lifespan reduction project (AID 706;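 active = growth inhibition above a set limit, 3 SD over mean compound inhibition, in both replicates, cut at about 43% in these data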;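 note: modified DeaD lifespan yeast strain shifted to restrictive glucose medium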). As to conditions: OD615, 48 h, at 10 µM, stronger effect = higher value.
Test [11] can be described thus: doxorubicin toxicity protection in MRP-1 cells – H69AR cells, CellTiter-Glo, duplicate, MRP-1 activator project, pilot screen (AID 807;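 active = viability increase at or above a cutoff of the median across tested compounds plus 3 SD, cut at about 8.5% in these data, passing the limit was not always enough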;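 note: compound pretreatment 18-22 h then 72 h combined with doxorubicin; 0% = doxorubicin alone and 100% = vehicle without doxorubicin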). As to conditions: H69AR viability with doxorubicin, CellTiter-Glo luminescence; at 10 µM; stronger effect = higher value.
Test [12] in a line: viability of HCT116 without oncogenic beta-catenin – human colon tumor cells, pilot screen (AID 823;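 active = cell viability at or below a set limit in both duplicate runs, the limit being the all-compound median minus 4 SD, cut at about 23% in these data, passing the limit was not always enough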;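 note: 0% = wells killed by 20 µM Hyamine and 100% = untreated DMSO cell wells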). As to conditions: HCT116 beta-catenin knockout viability, CellTiter-Glo, 60 h; at 10 µM; stronger effect = lower value.
A short description of test [13]: viability of PTEN-null HCT116 cells – cell-based, HCT116 clonal line, CellTiter-Glo, pilot screen (AID 824;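 active = viability at or below 27.92% in each of two runs, the all-compound median minus 4 SD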;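 note: 0% = 20 µM Hyamine control and 100% = vehicle cell control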). The conditions noted are these: HCT116 PTEN-deleted viability, 60 h, at 10 µM, stronger effect = lower value.
The nature of test [14]: RAM pathway blockade in budding yeast – dse1pr::URA3 reporter, 5-FOA selection, pilot screen (AID 869;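 active = inhibition over a set limit, the all-compound mean plus 3 SD, in both replicate runs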;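 note: 0% = DMSO wells with no growth and 100% = 10 µM 1-NA-PP1 with full growth; RAM network block rescues cells from 5-FOA so hits raise OD615 growth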). The conditions noted are these: S. cerevisiae dse1pr::URA3 5-FOA growth, OD615, 2 d; at 10 µM; stronger effect = higher value; strain carries analog-sensitive mutant Cbk1 kinase.
The nature of test [15]: RAM signaling pathway blockade in yeast – S. cerevisiae, Pdr1DBD-CYC8 efflux-inhibited sensitized strain, primary screen (AID 1298).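 Note: 0% = DMSO untreated cells without growth and 100% = 10 µM 1-NA-PP1 full growth; higher means more yeast growth rescued from 5-FOA killing.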 As to conditions: S. cerevisiae cbk1-as DSE1-URA3 strain, 5-FOA growth OD615, 2 d; at 50 µM; stronger effect = higher value.
The mark [16] stands for this setting: H69AR cells + 2 uM doxorubicin, measured here: viability with 2 uM doxorubicin, stronger effect = lower value.
[17] abbreviates: H69AR cells, compound alone cytotoxicity.

This is an account of results in PubChem BioAssay.

The term viability denotes a read-out of living cells in per cent, often relative to untreated cells. In general, inhibition refers to the change of the read-out against control, counted positive when it falls.

Structures are written as SMILES. Inconclusive results are not listed. The source made the active and inactive calls.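 Rule for the calls, unless noted: active = RAM network inhibition above 8.4% in each of two replicates, 3 SD over the compound average; inconclusive = above 8.4% inhibition in only one replicate; inactive = 8.4% inhibition or less in each replicate.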

Receptor tyrosine-protein kinase erbB-2 (Homo sapiens), sequence (P04626 whole entry, looked up): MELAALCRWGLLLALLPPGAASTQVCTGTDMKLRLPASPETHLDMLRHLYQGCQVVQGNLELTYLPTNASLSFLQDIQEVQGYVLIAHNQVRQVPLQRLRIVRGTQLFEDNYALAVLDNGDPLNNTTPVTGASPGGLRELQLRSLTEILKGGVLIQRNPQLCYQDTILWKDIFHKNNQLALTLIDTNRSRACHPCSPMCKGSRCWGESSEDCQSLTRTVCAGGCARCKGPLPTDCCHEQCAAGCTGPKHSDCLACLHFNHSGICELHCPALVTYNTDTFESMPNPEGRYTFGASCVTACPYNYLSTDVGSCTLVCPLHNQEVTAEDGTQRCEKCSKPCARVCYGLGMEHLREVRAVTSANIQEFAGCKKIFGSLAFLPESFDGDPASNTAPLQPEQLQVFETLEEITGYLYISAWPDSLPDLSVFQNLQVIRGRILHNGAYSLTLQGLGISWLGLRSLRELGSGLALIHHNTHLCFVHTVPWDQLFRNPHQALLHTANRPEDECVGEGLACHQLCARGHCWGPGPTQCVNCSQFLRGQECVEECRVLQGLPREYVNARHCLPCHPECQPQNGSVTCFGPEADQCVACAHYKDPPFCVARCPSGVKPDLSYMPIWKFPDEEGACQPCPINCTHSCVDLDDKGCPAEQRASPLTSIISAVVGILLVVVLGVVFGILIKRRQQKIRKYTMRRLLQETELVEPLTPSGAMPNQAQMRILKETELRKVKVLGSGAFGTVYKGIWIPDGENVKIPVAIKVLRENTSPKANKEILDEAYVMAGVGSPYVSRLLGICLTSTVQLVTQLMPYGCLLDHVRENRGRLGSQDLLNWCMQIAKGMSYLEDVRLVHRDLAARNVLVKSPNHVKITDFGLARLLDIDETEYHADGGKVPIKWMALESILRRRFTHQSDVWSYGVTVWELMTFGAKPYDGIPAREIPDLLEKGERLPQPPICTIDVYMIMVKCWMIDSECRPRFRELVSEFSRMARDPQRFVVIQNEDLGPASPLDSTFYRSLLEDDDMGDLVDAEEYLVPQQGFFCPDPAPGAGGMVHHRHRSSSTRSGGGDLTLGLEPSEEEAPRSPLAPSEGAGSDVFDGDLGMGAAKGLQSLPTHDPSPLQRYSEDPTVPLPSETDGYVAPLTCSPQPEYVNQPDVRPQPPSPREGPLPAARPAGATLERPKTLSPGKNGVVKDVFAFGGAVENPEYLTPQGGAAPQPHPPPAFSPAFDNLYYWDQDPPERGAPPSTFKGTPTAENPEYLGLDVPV

With `COc1cc(C(O)c2nc3ccccc3n2C)cc(OC)c1OC` (stereo not given), the viability in [1] is 91.5%; in test [3], 91.5% (inactive); in [4], 99.8% (inactive); in test [5] it was 103% (inactive); in test [6] (setting [16]) it was 93.2%; in test [6] (setting [17]), 103%. Besides, the viability is 94.1% (inactive) in test [12] and 93.3% (inactive) in test [13]. Further, the Her2 level in test [2] is 100% (inactive). In addition, the differential viability (reversal) in test [6] (H69AR cells + 2 uM doxorubicin) is 9.33% (inactive). For the same compound, the inhibition was 1.95% (inactive) in [7], -7.33% (inactive) in [8] and 1.35% (inactive) in test [14]. Moreover, the growth inhibition in [9] was -7.22% (inactive); in test [10], -9.59% (inactive). The viability increase in test [11] is -0.62% (inactive). Also, the RAM network inhibition in [15] is 0.78% (inactive).

Take `COc1c(C(=O)Nc2c(C)n(C)n(-c3ccccc3)c2=O)ccc2ccccc12`: the viability in [1] was 97%; in test [3] it was 97% (inactive); in [4] it was 99.3% (inactive); in test [5], 113% (inactive); in test [6] (setting [16]) it was 87%; in test [6] (setting [17]), 113%. Also, the results for the viability in test [12] and in test [13] were 98.8% (inactive) and 98.3% (inactive), respectively. Moreover, the Her2 level in test [2] is 104% (inactive). Besides, the differential viability (reversal) in [6] (H69AR cells + 2 uM doxorubicin) is 25.5% (inactive). For the same compound, the results for the inhibition in test [7], in test [8] and in [14] were -1.07% (inactive), -6.45% (inactive) and 0.775% (inactive), respectively. Moreover, the figures for the growth inhibition in [9] and in test [10] were -2.42% (inactive) and -6.28% (inactive), respectively. Further, the viability increase in [11] was -0.81% (inactive). The RAM network inhibition in [15] is 4.37% (inactive).

With `COCCn1c(SCC(=O)Nc2ccc3c(c2)OCCO3)nc2c(c1=O)SC(C)C2` (stereo not given), the viability in test [1] is 95%; in test [3], 95% (inactive); in test [4], 108% (inactive); in test [5], 84.4% (inactive); in [6] (setting [16]), 106%; in [6] (setting [17]), 84.4%. The viability in test [12] is 102% (inactive); in test [13], 95.8% (inactive). In addition, the Her2 level in [2] was 110% (inactive). Further, in test [6] (H69AR cells + 2 uM doxorubicin), the differential viability (reversal) is -21.9% (inactive). Besides, the figures for the inhibition in [7], in test [8] and in test [14] were -1.07% (inactive), -2% (inactive) and 1.71% (inactive), respectively. Also, the growth inhibition was -6.57% (inactive) in [9] and -5.1% (inactive) in test [10]. Further, the viability increase in test [11] is -1.19% (inactive). Moreover, the RAM network inhibition in test [15] is -0.11% (inactive).

As to `CCN(CC)C(=O)Oc1ccc(NC(C)=O)cc1`, the viability in test [1] is 88.5%; in test [3], 88.5% (inactive); in test [4] it was 97.4% (inactive); in test [5], 93.6% (inactive); in test [6] (setting [16]), 94.6%; in test [6] (setting [17]), 93.6%. Also, the results for the viability in test [12] and in test [13] were 105% (inactive) and 108% (inactive), respectively. Moreover, the Her2 level in test [2] is 108% (inactive). For the same compound, in test [6] (H69AR cells + 2 uM doxorubicin), the differential viability (reversal) is -0.975% (inactive). Besides, the inhibition was 0.91% (inactive) in test [7], -6.33% (inactive) in [8] and 1.06% (inactive) in test [14]. Besides, the growth inhibition in [9] is -4.01% (inactive); in test [10], -12% (inactive). Moreover, the viability increase in [11] is -0.49% (inactive). In addition, the RAM network inhibition in [15] is 1.82% (inactive).

As to `CC(=O)OC1c2ccccc2C(=O)N1Cc1ccccc1Cl` (stereo not given), the viability is 93.5% in test [1]; 93.5% (inactive) in test [3]; 91.3% (inactive) in test [4]; 88.5% (inactive) in [5]; 90.8% in test [6] (setting [16]); 88.5% in test [6] (setting [17]). Besides, the viability in test [12] is 74.6% (inactive); in test [13], 91.5% (inactive). In addition, the Her2 level in [2] is 92.5% (inactive). Moreover, in test [6] (H69AR cells + 2 uM doxorubicin), the differential viability (reversal) was -2.26% (inactive). In addition, the inhibition in test [7] is -5.87% (inactive); in test [8], -4.83% (inactive); in [14] it was 0.06% (inactive). In addition, the growth inhibition is -1.57% (inactive) in test [9] and 5.51% (inactive) in [10]. Besides, in test [11], the viability increase was -3.19% (inactive). Further, in test [15], the RAM network inhibition is 5.73% (inactive).
